Measurements as given in PubChem BioAssay AID602243 (Broad Institute, 2012).
The list shows a part of the results. Unmarked numbers belong to inactive results. How the calls were made is not given here.

Test: V. cholerae lux activation without autoinducers – BH1578 luxS cqsA deficient, cherry-pick, plate reader, dose response (AID 602243)
Conditions: V. cholerae BH1578 lux reporter, luminescence, 6 h; series mostly up to 50 µM; activation: at the top concentration

Row | Compound | activation
1 | CCCS(=O)(=O)N1CCCC(C(=O)N2CCN(c3ccccc3)CC2)C1 (stereo not drawn) | 0.376%
2 | Cc1cccc(C(=O)OCC(=O)NCC(C)C)c1O | 1270%
3 | CCC(C)(C)n1nnnc1CN1CCN(c2nc3ccc(C)cc3cc2C#N)CC1 | 0.074%
4 | CC(=O)N1CCN(C(=O)c2cc(-c3ccc(Cl)s3)nc3ccccc23)CC1 | 0.973%
5 | O=C(NCCS(=O)(=O)N1CCN(c2ccccc2)CC1)c1ccco1 | 0.155%
6 | COc1ccc(N(CC(=O)NC2CCCCC2)C(=O)CNC(=O)c2ccco2)c(OC)c1 | 0.776%
7 | COc1ccccc1CCNC(=O)C(=O)NCCC1CCCCN1S(=O)(=O)c1cccs1 (stereo not drawn) | -0.142%
8 | COc1cc(S(=O)(=O)N(Cc2cccs2)C2CC2)ccc1-n1cnnn1 | 0.162%
9 | CCOC(=O)C1(CCOc2ccccc2)CCN(Cc2cc(OC)cc(OC)c2)CC1 | 0.196%
10 | Cc1onc(-c2ccccc2)c1C(=O)N1CCOCC1 | 0.2%
11 | COc1ccc2[nH]c(=O)c(CNc3ccc(C)c(C)c3)cc2c1 | 0.802%
12 | NNC(=O)c1nnn(-c2nonc2N)c1CN1CCCC1 | 227%
13 | CC(C)CNC(=O)COC(=O)/C=C/c1ccco1 | 434%
14 | O=C(Cc1ccc2c(c1)CCCC2)Nc1ccccc1Cl | 20.6%
15 | O=C(CN1CCC(O)(c2cccc(C(F)(F)F)c2)CC1)NCCc1ccccc1 | 217%
16 | CN(CC(=O)Nc1ccc(OC(F)(F)F)cc1)C(=O)C1CCC1 | 2.11%
17 | O=C(Nc1ccc2oc(-c3ccc4ccccc4c3)nc2c1)c1cccs1 | -0.042%

Row | Compound | activation
18 | CCN(CC)c1nc(-c2ccccc2)cc(C(F)(F)F)c1C#N | 0.082%
19 | CCN(CC(=O)NCc1ccc(Cl)cc1)C(=O)CSc1ccccc1 | 1.79%
20 | CCOc1ccc(CCNC(=O)C2CCN(c3ccc(N4CCOCC4)nn3)CC2)cc1OCC | 0.22%
21 | COc1ccc(S(=O)(=O)N2CCN(c3cnccn3)CC2)cc1 | -0.115%
22 | CC1CN(C(=O)COC(=O)c2cccc(NS(=O)(=O)c3ccccc3)c2)CC(C)O1 (stereo not drawn) | 0.085%
23 | NC(=O)c1nsc(C(=O)N(CC(=O)NCc2ccc(F)cc2)Cc2ccco2)c1N | 0.105%
24 | CCc1cccc(C)c1N(C(=O)Cn1c(CO)nc2ccccc21)C(C)COC (stereo not drawn) | 0%
25 | CCCn1nnnc1NCc1ccc(OC)cc1 | 1100%
26 | COc1ccc(OCc2cn3c(C)cc(C)nc3n2)cc1 | 327%
27 | CCCn1nnnc1NCc1ccc(CC)cc1 | 4240%
28 | CC(C)CC(=O)N1CCN(Cc2ccccc2Br)CC1 | 0.219%
29 | O=C(NCc1ccccn1)c1c(O)c2c([nH]c1=O)CCCC2 | 0.073%
30 | COc1ccc(Cl)cc1NC(=O)COC(=O)c1ccc(Br)o1 | 1.99%
31 | COc1ccc(Cl)cc1NC(=O)CN(C)C(=O)CNC(=O)C12CC3CC(CC(C3)C1)C2 | -0.645%
32 | COc1ccc(CNc2nnnn2C)cc1 | 0.987%
33 | COCCn1nnnc1CN1CCC(NC(=O)Nc2cccc(OC)c2)CC1 | 0.222%
